Experimental data as given in the supplement of paper PMC11219838.
Unmarked numbers belong to inactive results.

How the values were obtained:
Conditions in all cases: 60 µM; 5 days; temperature: 20 °C
Meloidogyne hapla J2 = test: proportion of mobile M. hapla J2 relative to DMSO control (fraction of DMSO control); higher = more viable, less nematicidal, active = 0.7 or less
Method in brief: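 Two biological replicates were run and averaged, each on 96-well plates in which about 25 M. hapla J2 sat in distilled water per well. Compound was pinned in to give 60 µM final and 0.6% v/v DMSO, and the sealed plates were shaken at 200 rpm and 20 °C for 5 days before 2 µL 1 M NaOH was added. Mobility was scored microscopically and divided by the mean from the plate's DMSO-only wells, of which there were eight.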

[1] = system: Caenorhabditis elegans dauer (daf-2(e1370)); test: proportion of mobile C. elegans dauer larvae relative to DMSO control (fraction of DMSO control); higher = more viable, less nematicidal, active = 0.63 or less; extreme values may be limits of the assay
Method in brief: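 Synchronized C. elegans daf-2(e1370) larvae were held at 25 °C for 48 h on MYOB plates with E. coli OP50 to form dauers, and about 20 dauers were added per 96-well well in liquid NGM. Compound was pinned to 60 µM final (0.6% v/v DMSO), and sealed plates were shaken at 200 rpm for 5 days at 20 °C. The proportion of mobile worms was scored under a dissection microscope relative to DMSO controls and averaged over two biological replicates.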

Ditylenchus dipsaci = test: proportion of mobile D. dipsaci (mixed stage) relative to DMSO control (fraction of DMSO control); higher = more viable, less nematicidal, active = 0.86 or less; extreme values may be limits of the assay
Method in brief: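 The worms, D. dipsaci raised on pea plants in Gamborg B-5 agar, were recovered through a filter funnel into water. Each well of a 96-well plate then held about 20 of them in distilled water plus pinned compound at 60 µM final (0.6% v/v DMSO), and the sealed plates were shaken at 200 rpm at 20 °C for 5 days. Following addition of 2 µL 1 M NaOH, mobile worms were counted by microscopy, and mobility was expressed against DMSO controls as the average of two biological replicates.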

Structure (SMILES)	proportion of mobile M. hapla J2 (Meloidogyne hapla J2)	proportion of mobile C. elegans dauer larvae [1]	proportion of mobile D. dipsaci (Ditylenchus dipsaci)
COc1ccc(-c2noc(-c3ccc(Br)cc3)n2)cc1	1.04	1	1
Cc1cnnn1-c1ccc(-c2nc(-c3ccc(Cl)cc3)no2)cc1	0.963	1	1
Cc1cccc(OCc2nc(-c3ccccc3)no2)c1	1.04	1	1
Brc1ccc(-c2noc(CSc3ccccc3)n2)cc1	1.09	1	1
Fc1cccc(Cl)c1CSc1nnc(-c2ccccc2)o1	1	0.977	1
O=C(CSc1nnc(-c2ccccc2Cl)o1)Nc1ccc(Br)cn1	0.851	1	1
Brc1ccc(-c2nnc(-c3cccs3)o2)o1	1.07	0.75	0.362 (active)
Ic1ccccc1-c1nc(-c2cccnc2)no1	1.02	1	1
O=C(CSc1nnc(-c2ccco2)o1)c1ccc(Br)cc1	0.997	1	1
Clc1ccccc1OCc1nc(-c2cccs2)no1	1.06	1	1
Cc1cccc(-c2nnc(SCC(=O)Nc3ccccc3C(C)C)o2)c1	0.892	1	1
CCOc1cc(C#N)ccc1OCc1nc(-c2cccs2)no1	1.07	1	1
COc1ccc(-c2noc(-c3cccc(Cl)c3)n2)cc1	0.819	1	1
COc1ccc(OC(C)c2nc(-c3ccccn3)no2)cc1 (stereo unspecified)	1.03	1	1
Cc1cc(OCc2nc(-c3ccccn3)no2)cc(C)c1Cl	1.05	1	1
Cc1cc(OCc2nc(-c3ccncc3)no2)ccc1Cl	0.921	1	1
COc1ccccc1OCc1nc(-c2ccccc2)no1	0.973	1	1
